Results reported in PubChem BioAssay (NCI).
Where “and” joins values, the source holds several entries; their conditions need not be identical. Equal values may be shown once. The panel holds about 83,000 compounds, 20% with a hit somewhere; the sample as a whole holds those more often.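 Results are percent growth after 48 hours of single-concentration exposure. 100 means growth as in untreated cells, lower positive values show inhibition; negative values down to -100 show cell death.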 Calls of active or inactive are those of the source.

system: NCI-H23 lung; assay: NCI-60 one-dose screen, 48 h (100 = growth as untreated, 0 = no growth, -100 = all killed); details: 1 µM
Method: Growth inhibition of the NCI-H23 human Non-Small Cell Lung tumor cell line is measured as a screen for anti-cancer activity. Cells are grown in 96 well plates and exposed to the test compound for 48 hours. Compounds are tested at a single concentration, which is 10^-5 M for most compounds. The reported endpoint is percent growth (GI% or GIPRCNT), where numbers from 0 - 100% represent growth inhibition, and numbers from -100% - 0 represent cell death. For example, a value of 40 represents 60% growth inhibition. A value of 0 means no net growth occurred over the course of the experiment. A value of -40 indicates 40% of cells at the beginning of the experiment died by the end of the experiment. A value of -100 means all cells are dead at the end of the experiment.
NCI-60 Human Tumor Cell Lines Screen was performed using the standard one-dose NCI protocol, which is described in more detail at https://dtp.cancer.gov/discovery_development/nci-60/default.htm.
Compounds with GIPRCNT values below 10 were considered active. Activity score was based on GIPRCNT using the following formula: […]
Score is 0 for GIPRCNT values of 100 or above, 50 for GIPRCNT values of 0, and 100 for GIPRCNT values of -100.

Row | SMILES | growth
1 | CNC(=O)c1cc(Oc2ccc(CC(=O)Nc3cc(C(C)(C)C)nn3C)cc2)ccn1 | 50% (inactive)

same assay, conditions: 10 µM

Row | SMILES | growth
2 | CCc1ccccc1-n1c(N)c(C#N)c(-c2ccc(OC)c(OC)c2)c(C#N)c1=O | 105% (inactive)
3 | CNC(=O)c1cc(Oc2ccc(CC(=O)Nc3cc(C(C)(C)C)nn3C)cc2)ccn1 | 49% (inactive)
4 | CC#C[C@]1(O)CC[C@H]2[C@@H]3CCC4=CC(=O)CCC4=C3[C@@H](c3ccc4c(c3)OCO4)C[C@@]21C | 82.8% (inactive)

same assay, conditions: 10 µM unless noted

Row | SMILES | growth
5 | S=C(S)N1CCCC1 | 108% (inactive) and 102% (inactive)
6 | O=CC(O)C(O)C(O)CO (stereo not given) | 13.3% (inactive) and 100% (inactive)
7 | COc1ccc2c(=O)cc(-c3ccccc3)[nH]c2c1 | 34.4% (inactive) and 16.5% (inactive)
8 | CC(C)Cc1ccc(C(C)C(=O)NCc2ccc(Cn3c(=O)sn(CCCCl)c3=O)cc2)cc1 (stereo not given) | 96.7% (inactive) and -59.1% (active)
9 | COc1ccc2ccccc2c1/C=N/N1CCCCC1 | 97.2% (inactive)
10 | CN(C)CCCN1c2ccccc2Sc2ccc(Cl)cc21 | 90.4% (inactive) and 112% (inactive) and 111% (inactive)
11 | CCOC(=O)c1sc(N)nc1-c1ccccc1 | 101% (inactive)
12 | Cc1ccc(S(=O)(=O)Nc2ccc3cc([N+](=O)[O-])ccc3c2[N+](=O)[O-])cc1 | 65.7% (inactive) and 92.6% (inactive)
13 | O=S(=O)(Nc1ccccc1)C1CCCCC1 | 98.6% (inactive) and 96.6% (inactive)
14 | CCOc1ccc2c(S(=O)(=O)O)cccc2c1[N+](=O)[O-] | 94.5% (inactive) and 102% (inactive)
15 | CC(C)N=c1cc2n(-c3ccc(Cl)cc3)c3ccccc3nc-2cc1Nc1ccc(Cl)cc1 | -15.1% (active) and -62% (active) and -35.6% (active)
16 | Oc1ccc(/C=C/c2ccccc2)cc1 | 73.2% (inactive) and 76.4% (inactive)
17 | CO/N=C/C=C\C(=O)N/C=C/C[C@H]1/C=C/[C@H](O)/C=C\C=C\c2cccc(O)c2C(=O)O1 | 61.4% (inactive) and 54.8% (inactive)
18 | CCN(CC)CCCC(C)Nc1cnc(C(=O)Nc2cc(F)cc3cccnc23)cn1 (stereo not given) | 81.4% (inactive) and -25.1% (active)
19 | CN(C)c1ccc(/C=C(\C#N)c2ccccc2)cc1 | 29.3% (inactive) and 36.4% (inactive) and 44.1% (inactive)
20 | COc1ccc(S(=O)(=O)N2CCOCC2)cc1NC(=O)c1[nH]c(C)c2c1CCCCC2=O | 104% (inactive) and 59% (inactive)
21 | COc1c(/C(C)=N/N=c2sc(C(C)=O)nn2-c2ccc(Cl)cc2)c(Oc2ccccc2)c(OC)c2occc12 | 89.6% (inactive) and 98% (inactive)

Row | SMILES | growth
22 | O=C(Nc1ccc(Cl)cc1)c1cc2ccccc2cc1O | 12.2% (inactive) and 4.22% (active)
23 | O=C(CCc1ccc(O)cc1)N/N=C/c1cc(Br)ccc1O | 61.4% (inactive)
24 | CC(C)Oc1ccc2cc(-c3nn(CC4CCNCC4)c4ncnc(N)c34)ccc2c1 | 67.3% (inactive) and 42.6% (inactive)
25 | O=[N+]([O-])c1ccc(/C=N\NC(=S)Nc2ccc(F)cc2)cc1 | 101% (inactive) and 88.3% (inactive)
26 | O=C(c1ccc(Cl)cc1)C(NCCO)c1ccc(Cl)cc1 (stereo not given) | 90.7% (inactive) and 90.4% (inactive)
27 | Cc1cc(O)c(C(C)C)cc1S(=O)(=O)O (tested in a mixture with another compound) | 87.6% (inactive) and 13% (inactive) and 102% (inactive)
28 | CCCCCCCCCCCCOc1ccccc1C=O | 100% (inactive)
29 | CN(C)CCC(=O)c1ccc(Cl)cc1 | 109% (inactive) and 86.8% (inactive)
30 | O=C(O)C1C2C=CC(C2)C1C(=O)O (stereo not given) | 104% (inactive) and 30.6% (inactive) and 111% (inactive)
31 | O=c1c2ccccc2nc2n1Cc1nc3ccccc3c(=O)n1C2 | 92.2% (inactive) and 100% (inactive)
32 | O=[N+]([O-])c1ccccc1/C=N\Nc1ccccc1 | 75.3% (inactive) and 88.1% (inactive)
33 | CC(C)(O)Cn1cc(-c2ccc3nc(OC4CC4)ccc3c2)c2c(N)ncnc21 | 70.1% (inactive) and 42% (inactive)
34 | O=C(CN1CCOCC1)N1CCOCC1 | 110% (inactive) and 104% (inactive)
35 | CCCCCCCCCCCCCCCc1cc(O)ccc1N | 90.5% (inactive) and 89.6% (inactive)
36 | Nc1ccc2ccc(N)cc2c1 | 69.7% (inactive)
37 | COc1cc2nc(N3CCC[C@@H](NC(=O)C4COc5ccccc5O4)C3)nc(N)c2cc1OC (stereo not given in full) | 99.6% (inactive) and 99.7% (inactive)

same assay, conditions: 30 µM

Row | SMILES | growth
38 | CNC(=O)c1cc(Oc2ccc(CC(=O)Nc3cc(C(C)(C)C)nn3C)cc2)ccn1 | 48.9% (inactive)

same assay, conditions: 100 µM

Row | SMILES | growth
39 | CCc1ccccc1-n1c(N)c(C#N)c(-c2ccc(OC)c(OC)c2)c(C#N)c1=O | 29.3% (inactive)
40 | CC#C[C@]1(O)CC[C@H]2[C@@H]3CCC4=CC(=O)CCC4=C3[C@@H](c3ccc4c(c3)OCO4)C[C@@]21C | -8.63% (active)
